Data taken from PubChem BioAssay AID651626 (National Center for Advancing Translational Sciences (NCATS), 2012).
The source made the active and inactive calls.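 How the source made its calls: active means inhibition of at least 60% at 114 µM in the USP2 gel assay; inconclusive means inhibition from 30% up to under 60% at 114 µM; inactive means inhibition under 30% at 114 µM.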

Target: Ubiquitin carboxyl-terminal hydrolase 2 (Homo sapiens) (UniProt O75604)
Assay: Inhibitors of USP1/UAF1: SAR in USP2 diubiquitin SDS-PAGE gel assay
Settings: USP2 K63 diubiquitin cleavage, SDS-PAGE gel densitometry; series mostly up to 114 µM; inhibition: at the top concentration
Text: Deubiquitinating enzymes (DUBs) are a class of enzymes that can cleave isopeptide bond formed between the C-terminal carboxylate of ubiquitin and a lysine side-chain amino group on the target protein. Among them, ubiquitin specific proteases (USPs) constitute the largest DUB family. Human USPs are emerging as promising targets for pharmacological intervention because of their connection to a number of human diseases, including prostate, colon and breast cancer (1, 2), pediatric acute lymphoblastic leukemia (3), and familial cylindromatosis (4). The advantage of inhibiting USPs lies in the potential specificity of therapeutic intervention that can lead to better efficacy and reduce nonspecific side effects. In a collaboration between the University of Delaware and the NIH Chemical Genomics Center, a high-throughput screen assay was developed to screen for USP1/UAF1 inhibitors (5). […]
The inhibition assay contains 20 nM USP2, 2 microM K63 linked diubiquitin, and inhibitors at varied concentrations (0.08 microM - 114 microM). […] The intensity of the individual diubiquitin and monoubiquitin band was quantified using Quantity One 4.3.1 (Biorad, Hercules, CA). The percentage of the conversion was determined and used to calculate the reaction rate. […]

Sequence of Ubiquitin carboxyl-terminal hydrolase 2 (Homo sapiens) (O75604 whole entry, looked up): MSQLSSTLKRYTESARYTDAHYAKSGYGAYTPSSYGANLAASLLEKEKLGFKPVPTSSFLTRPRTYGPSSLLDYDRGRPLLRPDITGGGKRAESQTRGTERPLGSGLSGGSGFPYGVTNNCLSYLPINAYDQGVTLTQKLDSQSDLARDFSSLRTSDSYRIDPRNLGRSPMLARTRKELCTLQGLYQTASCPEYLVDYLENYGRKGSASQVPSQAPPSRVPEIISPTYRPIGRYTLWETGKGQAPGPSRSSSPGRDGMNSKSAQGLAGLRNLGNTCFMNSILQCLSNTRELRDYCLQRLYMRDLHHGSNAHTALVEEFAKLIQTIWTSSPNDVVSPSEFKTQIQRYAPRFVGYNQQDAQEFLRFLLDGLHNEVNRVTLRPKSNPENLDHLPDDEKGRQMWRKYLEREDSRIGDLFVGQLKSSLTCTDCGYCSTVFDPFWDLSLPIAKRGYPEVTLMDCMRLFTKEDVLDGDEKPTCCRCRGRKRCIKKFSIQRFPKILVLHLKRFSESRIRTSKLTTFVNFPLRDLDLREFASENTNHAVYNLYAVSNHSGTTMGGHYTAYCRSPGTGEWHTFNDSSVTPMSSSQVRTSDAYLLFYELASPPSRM

Row | Compound | inhibition
1 | Cc1cnc(-c2ccccc2C(C)C)nc1NCc1ccc(-n2ccnn2)cc1 | 8% (inactive)
